Results as given in PubChem BioAssay AID652197 (Broad Institute, 2013).
Values joined by “and” are separate entries in the source; they are usually repeats but may differ in a detail not shown here. Identical values can stand only once. Hit rate of the full screen: of about 340,000 compounds, about 500 (0.15%) were called active.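 How the source made its calls: active means mean replicate inhibition of at least 30%, or all replicates individually reaching that 30% level; inactive means mean below 30% and not every replicate reaching it.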 Many of the other results were omitted from the sample, so actives are more common in it than they were.

Target: Endoplasmic reticulum aminopeptidase 1 (Homo sapiens) (UniProt Q9NZ08)
Sequence (Q9NZ08 whole entry, looked up): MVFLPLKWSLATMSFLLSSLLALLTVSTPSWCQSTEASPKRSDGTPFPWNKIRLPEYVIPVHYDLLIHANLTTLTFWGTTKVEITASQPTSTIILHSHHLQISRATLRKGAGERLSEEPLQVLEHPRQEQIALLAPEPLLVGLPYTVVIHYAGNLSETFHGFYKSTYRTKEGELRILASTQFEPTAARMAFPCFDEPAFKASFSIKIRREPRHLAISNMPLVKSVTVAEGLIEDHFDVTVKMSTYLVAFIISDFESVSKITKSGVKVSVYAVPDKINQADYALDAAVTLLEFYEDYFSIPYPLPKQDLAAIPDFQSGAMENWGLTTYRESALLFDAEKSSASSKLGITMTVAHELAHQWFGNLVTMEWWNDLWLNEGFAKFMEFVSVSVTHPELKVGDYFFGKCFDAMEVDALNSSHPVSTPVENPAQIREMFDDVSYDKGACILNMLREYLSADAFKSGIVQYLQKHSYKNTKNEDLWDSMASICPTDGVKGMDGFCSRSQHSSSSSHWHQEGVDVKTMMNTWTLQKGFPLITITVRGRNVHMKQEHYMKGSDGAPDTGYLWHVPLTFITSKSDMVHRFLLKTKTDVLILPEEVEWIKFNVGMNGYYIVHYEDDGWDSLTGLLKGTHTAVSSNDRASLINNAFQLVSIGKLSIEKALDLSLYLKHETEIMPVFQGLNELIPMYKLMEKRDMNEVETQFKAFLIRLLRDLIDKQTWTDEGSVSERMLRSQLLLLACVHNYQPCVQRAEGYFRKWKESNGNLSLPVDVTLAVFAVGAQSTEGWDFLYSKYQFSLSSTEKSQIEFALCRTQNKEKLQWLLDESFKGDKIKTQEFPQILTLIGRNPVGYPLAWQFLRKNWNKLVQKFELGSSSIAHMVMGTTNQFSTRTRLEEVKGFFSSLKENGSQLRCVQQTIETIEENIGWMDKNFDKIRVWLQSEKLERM
Test: inhibition of ERAP1 peptide trimming enzyme – biochemical, single point, plate reader, primary screen (AID 652197);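 further: 0% = neutral control wells and 100% = L-leucinethiol positive control wells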
Settings: recombinant ERAP1, Leu-AMC fluorescence, 60 min; at 10.7 µM; hits give high values

Q: How did the inhibition turn out when `CC(C)NC(=O)N(C)C[C@@H]1Oc2ccc(N(C)C)cc2CC(=O)N([C@H](C)CO)C[C@@H]1C` was run?
A: Its inhibition is 2.87% (inactive).

Q: For `Cc1c(C)c2c(OCC(=O)N[C@@H](C(=O)O)c3ccccc3)cc3c(c2oc1=O)CCC(C)(C)O3`, which inhibition is on record?
A: The inhibition was 31.7% (active).

Q: For `Cc1cc(=O)oc2c3c(cc(OCC(=O)N[C@H](C(=O)O)c4ccccc4)c12)OC(C)(C)CC3`, which inhibition is on record?
A: The inhibition was 15.5% (inactive).

Q: For `O=C(N[C@H]1C=C[C@@H](CC(=O)N2CCc3ccccc3C2)O[C@@H]1CO)C1CCOCC1`, which inhibition is on record?
A: Its inhibition is -0.073% (inactive).

Q: For `Cc1ccc2nc3c(cc(C(=O)NCCc4ccccc4)c(=N)n3CC3CCCO3)c(=O)n2c1` (stereo not drawn), which inhibition is on record?
A: The inhibition was -79.5% (inactive).

Q: Which inhibition does the source give for `Cc1noc(C)c1NC(=O)N(C)C[C@@H]1OCCCC[C@H](C)Oc2ccc(NC(=O)C3CCCCC3)cc2C(=O)N([C@H](C)CO)C[C@@H]1C` here?
A: The inhibition was 1.95% (inactive).

Q: How did the inhibition turn out when `O=C(C[C@@H]1CC[C@H](NC(=O)CN2CCOCC2)[C@@H](CO)O1)NCCc1ccccc1` was run?
A: Its inhibition is 0.528% (inactive).

Q: For `COCCNC(=O)c1snc2ccc(Cl)cc12`, which inhibition is on record?
A: Its inhibition is -4.43% (inactive).

Q: For `N#C[C@@H]1[C@H](c2ccccc2-c2ccccc2F)[C@@H](CO)N1C(=O)C1CCOCC1`, which inhibition is on record?
A: The inhibition was 0.396% (inactive).

Q: With `O=C(Nc1ccccc1F)N[C@@H]1CC[C@@H](CCNC(=O)C2CC2)O[C@H]1CO` as the compound, how does the inhibition read?
A: The inhibition was -0.77% (inactive).

Q: For `O=C(CCN1CCCCC1)NCC[C@H]1CC[C@@H](NC(=O)C2CCOCC2)[C@H](CO)O1`, which inhibition is on record?
A: The inhibition was 3.14% (inactive).

Q: With `CN(C)Cc1cn(CC[C@H]2CC[C@@H](NS(=O)(=O)c3ccccc3)[C@H](CO)O2)nn1` as the compound, how does the inhibition read?
A: The inhibition was -0.48% (inactive).

Q: With `CCC(=O)N(CCc1ccccc1)Cc1cc2cc(C)ccc2[nH]c1=O` as the compound, how does the inhibition read?
A: The inhibition was -2.61% (inactive).

Q: With `COc1ccccc1S(=O)(=O)N[C@@H]1C=C[C@H](CC(=O)NCc2cccc(F)c2)O[C@H]1CO` as the compound, how does the inhibition read?
A: Its inhibition is 0.371% (inactive).

Q: For `O=C(N[C@H]1CC[C@@H](CCNS(=O)(=O)c2ccccc2)O[C@H]1CO)c1cccnc1`, which inhibition is on record?
A: Its inhibition is -2.04% (inactive).

Q: Which inhibition does the source give for `COCCNC(=O)Nc1ccc2nc(-c3ccco3)c(-c3ccco3)nc2c1` here?
A: Its inhibition is 30.5% (active).

Q: Which inhibition does the source give for `C[C@H](CO)N1C[C@H](C)[C@H](CN(C)C(=O)Nc2ccc(C(F)(F)F)cc2)Oc2ccc(NS(=O)(=O)c3cn(C)cn3)cc2CC1=O` here?
A: Its inhibition is 2.19% (inactive).

Q: For `CC(C)NC(=O)N1CCCCN2[C@@H](CO)[C@@H](c3ccc(C#Cc4ccccc4)cc3)[C@@H]2C1`, which inhibition is on record?
A: The inhibition was 0.974% (inactive).

Q: For `Cc1noc(C)c1C(=O)N(C)C[C@H]1OCc2ccccc2-c2c(n(C)c3ccccc23)C(=O)N([C@@H](C)CO)C[C@H]1C`, which inhibition is on record?
A: Its inhibition is -0.288% (inactive).

Q: Which inhibition does the source give for `CCCC#Cc1ccc([C@@H]2[C@@H](CO)N3C(=O)CN(C(=O)Nc4cccc(F)c4)C[C@H]23)cc1` here?
A: Its inhibition is -1.93% (inactive).

Q: How did the inhibition turn out when `O=C(c1cccc(F)c1)N1CC[C@@H]2[C@H](CO)Nc3ccc(-c4ccccc4)cc3[C@@H]21` was run?
A: The inhibition was -0.032% (inactive).

Q: How did the inhibition turn out when `Cc1ccc(CCCOC(=O)C[N+]2(C)CCCC2)cc1` was run?
A: The inhibition was 106% (active).

Q: `COc1ccc(CC2c3cc(OC)c(OC)cc3CC[N+]2(C)CCC(=O)OCCCCCOC(=O)CC[N+]2(C)CCc3cc(OC)c(OC)cc3C2Cc2ccc(OC)c(OC)c2)cc1OC` (stereo not drawn) was tested. Which inhibition did it give?
A: The inhibition was -5.26% (inactive).

Q: Which inhibition does the source give for `Cc1ccc(S(=O)(=O)Nc2ccc3c(c2)C(=O)N([C@H](C)CO)C[C@@H](C)[C@@H](CN(C)S(C)(=O)=O)OCCCC[C@@H](C)O3)cc1` here?
A: The inhibition was 3.3% (inactive).

Q: Which inhibition does the source give for `C/C=C/c1ccc(C2[C@H]3CNC[C@@H]2N3C(=O)Nc2cc(F)ccc2F)cc1` (stereo partly drawn) here?
A: The inhibition was 0.659% (inactive) and 1.15% (inactive).

Q: With `COc1ccc2c3c([nH]c2c1)[C@H](CO)N(C(=O)C1CCC1)CC31CCN(Cc2cccc(F)c2)CC1` as the compound, how does the inhibition read?
A: Its inhibition is 0.436% (inactive).

Q: With `O=C(Nc1cccc(F)c1)N1CC(=O)N2[C@H](C1)[C@H](c1ccc(-c3ccccc3F)cc1)[C@@H]2CO` as the compound, how does the inhibition read?
A: The inhibition was 0.092% (inactive).

Q: For `O=C(OCC(=O)N1CCN(C(=O)c2ccco2)CC1)c1cccc(O)c1`, which inhibition is on record?
A: Its inhibition is -0.23% (inactive).

Q: `Cc1ccc(CNC(=O)COC(=O)C2CCC2)cc1` was tested. Which inhibition did it give?
A: Its inhibition is 1.31% (inactive).

Q: How did the inhibition turn out when `C[C@H](NC(=O)[C@@H]1[C@@H](CO)[C@@H]2Cn3c(ccc(-c4cccc(F)c4)c3=O)[C@@H]2N1C)c1ccccc1` was run?
A: The inhibition was 5.74% (inactive).

Q: With `CNC(=O)C[C@@H]1CC[C@@H]2[C@H](COC[C@@H](O)CN2S(=O)(=O)c2ccccc2Cl)O1` as the compound, how does the inhibition read?
A: The inhibition was 0.052% (inactive).

Q: How did the inhibition turn out when `CCNC(=O)Nc1ccc2c(c1)C(=O)N(C)[C@H]1CC[C@@H](CC(=O)N[C@@H](C)c3ccccc3)O[C@H]1CO2` was run?
A: Its inhibition is -1.42% (inactive).

Q: Which inhibition does the source give for `C/C(Cc1ccccc1)=N\NC(=O)CNC(=O)c1cccc(Br)c1` here?
A: The inhibition was 7.75% (inactive).

Q: For `COCCNC(=O)CSc1nc(N)c(NC(=O)c2ccco2)c(=O)[nH]1`, which inhibition is on record?
A: The inhibition was -7.96% (inactive).

Q: Which inhibition does the source give for `CN1C(=O)c2cc(NS(=O)(=O)CC(F)(F)F)ccc2OC[C@H]2O[C@@H](CC(=O)NCc3ccc(Cl)c(Cl)c3)CC[C@@H]21` here?
A: The inhibition was -2.14% (inactive).

Q: For `CCCN1C[C@H](C)[C@@H](OC)CN(C)C(=O)c2ccc(NC(=O)C3CCOCC3)cc2OC[C@@H]1C`, which inhibition is on record?
A: Its inhibition is -1.27% (inactive).

Q: For `COc1ccc(NC(=O)N(C)C[C@@H]2OCCCC[C@@H](C)Oc3ccc(NS(C)(=O)=O)cc3C(=O)N([C@@H](C)CO)C[C@H]2C)cc1`, which inhibition is on record?
A: Its inhibition is 4.38% (inactive).

Q: How did the inhibition turn out when `Cc1noc(C)c1S(=O)(=O)N(C)C[C@H]1Oc2c(NC(=O)c3cnccn3)cccc2C(=O)N([C@H](C)CO)C[C@H]1C` was run?
A: The inhibition was 5.55% (inactive).

Q: For `Cc1nc2cccnc2nc1C`, which inhibition is on record?
A: The inhibition was 1.29% (inactive).

Q: Which inhibition does the source give for `CCN(CC)CCn1cnc2c1c(=O)[nH]c(=O)n2Cc1ccccc1` here?
A: The inhibition was -0.129% (inactive).

Q: For `C[C@@H]1CN([C@@H](C)CO)C(=O)c2c(c3ccccc3n2C)-c2ccccc2CO[C@@H]1CN(C)Cc1ccc2c(c1)OCCN2C`, which inhibition is on record?
A: Its inhibition is 2.84% (inactive).

Q: Which inhibition does the source give for `Cc1ccc(CCCOC(=O)C[N+]2(C)CCCCC2)cc1` here?
A: The inhibition was 30.8% (active).

Q: `CCCN1C[C@H](C)[C@@H](OC)CN(C)C(=O)c2ccc(NC(=O)c3cnccn3)cc2OC[C@H]1C` was tested. Which inhibition did it give?
A: Its inhibition is 4.52% (inactive).
